Where “and” joins values, the source holds several entries; their conditions need not be identical. Identical values can stand only once. Inconclusive results are not listed. Calls of active or inactive are those of the source. Unless noted, calls follow the shape of the dose curve; as a rule, active = well fitted curve in either direction with a large enough effect (not every such curve was filed as active); inconclusive = small, poorly fitted or top-dose-only effect, or another doubt; inactive = flat fitted curve, though single readings scatter.
Tests used:
[1] = target: Lysosomal acid glucosylceramidase (Homo sapiens) (UniProt P04062); test: Glucocerebrosidase-p2 (AID 348; in the data active = potency below about 10 µM; also: potency is read from the fitted curve at half-maximal effect); details: purified GBA, blue fluorogenic substrate, 40 min
Lysosomal acid glucosylceramidase (Homo sapiens), sequence (P04062 whole entry, looked up): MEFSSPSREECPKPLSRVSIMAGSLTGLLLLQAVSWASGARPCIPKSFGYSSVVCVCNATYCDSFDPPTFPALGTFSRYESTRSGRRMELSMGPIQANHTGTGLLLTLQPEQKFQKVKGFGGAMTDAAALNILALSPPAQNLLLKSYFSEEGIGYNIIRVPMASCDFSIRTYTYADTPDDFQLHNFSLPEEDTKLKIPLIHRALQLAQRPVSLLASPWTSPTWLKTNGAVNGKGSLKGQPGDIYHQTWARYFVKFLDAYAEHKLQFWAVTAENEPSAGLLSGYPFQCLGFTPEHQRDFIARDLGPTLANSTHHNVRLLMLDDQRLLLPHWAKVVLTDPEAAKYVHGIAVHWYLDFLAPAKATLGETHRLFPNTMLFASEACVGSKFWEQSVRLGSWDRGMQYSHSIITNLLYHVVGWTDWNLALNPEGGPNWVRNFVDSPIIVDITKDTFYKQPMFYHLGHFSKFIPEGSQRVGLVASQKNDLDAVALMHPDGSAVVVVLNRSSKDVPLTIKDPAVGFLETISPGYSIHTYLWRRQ
Summary of the method: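 Compounds titrated from 0.6 nM upwards against 0.2 nM enzyme in pH 5.9 citric acid/KH2PO4, taurocholate, tween-20; blue fluorogenic substrate 80 uM, 40 min room temperature, stopped and read Ex 365/Em 440 for AC50.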

[2] = AP1 Signaling Pathway (AID 357); details: ME-180 AP-1-bla reporter, EGF-induced, beta-lactamase ratio, 5 h; series mostly up to 17.2 µM;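 also: ME-180 reporter cells stimulated with EGF at its EC50 level; % is scaled to controls: 0 for no effect and ±100 for the full control effect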
Summary of the method: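 First, ME-180 AP-1-bla cells were cultured overnight at 37 °C in low-serum Opti-MEM. Next, titrated compounds with EC50 EGF were incubated 5 hours. Finally, CCF4 was added for 2.5 hours and the 460/530 nm ratio recorded.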

[3] = target: Cytochrome P450 1A2 (Homo sapiens) (UniProt P05177); test: p450-cyp1a2 (AID 410; calls by dose curve; also: potency is read from the fitted curve at half-maximal effect;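 as to activity change, negative = inhibition: -100% = full effect of reference inhibitor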); details: recombinant CYP1A2, luciferin-ME demethylation, luminescence; series mostly up to 25.6 µM
Cytochrome P450 1A2 (Homo sapiens), sequence (P05177 whole entry, looked up): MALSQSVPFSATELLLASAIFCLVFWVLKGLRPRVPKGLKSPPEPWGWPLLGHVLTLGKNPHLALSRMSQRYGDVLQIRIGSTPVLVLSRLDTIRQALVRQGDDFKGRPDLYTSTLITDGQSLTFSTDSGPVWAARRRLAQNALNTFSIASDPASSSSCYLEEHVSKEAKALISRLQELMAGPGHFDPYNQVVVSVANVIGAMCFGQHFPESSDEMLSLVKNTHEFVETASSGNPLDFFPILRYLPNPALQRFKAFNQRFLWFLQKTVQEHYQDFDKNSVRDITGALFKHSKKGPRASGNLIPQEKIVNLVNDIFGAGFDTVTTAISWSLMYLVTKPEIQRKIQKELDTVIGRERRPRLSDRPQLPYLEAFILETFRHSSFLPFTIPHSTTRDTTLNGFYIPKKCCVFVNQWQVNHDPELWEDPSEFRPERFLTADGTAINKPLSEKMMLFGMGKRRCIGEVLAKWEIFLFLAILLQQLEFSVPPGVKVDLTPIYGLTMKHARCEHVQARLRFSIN
Summary of the method: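 20nM CYP1A2 with 100uM Luciferin-ME (at Km) in 100mM KPO4; compound preincubated 10 min, NADPH regeneration added, 60 min at room temperature. Luciferin quantified by luminescence after detection reagent; normalized to 57 uM furafylline.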

[4] = NFAT Signaling Pathway (AID 444); details: Jurkat NFAT-bla M1, carbachol, beta-lactamase ratio, 5 h;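 also: carbachol stimulus at about its EC50 of 1 µM final; % is scaled to controls: 0 for no effect and ±100 for the full control effect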
Summary of the method: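 Jurkat cells with NFAT-driven β-lactamase reporter and co-expressed M1 receptor, stimulated with carbachol (final 1 uM, ~EC50), compound titration, 5 h at 37 °C. CCF4 loaded 1 h at RT; 460/530 nm ratio gave %activity and AC50.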

[5] = Stat Signaling Pathway (AID 446); details: ME-180 SIE beta-lactamase reporter, IL-6 stimulated, 5 h; series mostly up to 17.2 µM;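 also: ME-180 cervical cancer cells given 40 pM IL-6 alongside compound; SIE-controlled beta-lactamase reporter measured as 460/530 nm FRET emission ratio; % is scaled to controls: 0 for no effect and ±100 for the full control effect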
Summary of the method: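 ME-180 cells carrying a SIE-driven beta-lactamase reporter are stimulated with 40 pM IL-6 for 5 h at 37C in the presence of compound. The 460/530 nm FRET substrate ratio is read after 2.5 h at RT. Data are normalised to 300 pM IL-6 and to 125 nM JAK inhibitor controls.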

[6] = target: Glucocorticoid receptor (Homo sapiens) (UniProt P04150); test: GR-GFP Redistribution (AID 450;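 active = compounds whose dose series gives a full or clear partial fitted curve of increased nuclear translocation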; also: potency is read from the fitted curve at half-maximal effect); details: U2OS GR-GFP nuclear translocation, laser cytometry, 2 h
Glucocorticoid receptor (Homo sapiens), sequence (P04150 whole entry, looked up, the tested form may be a part): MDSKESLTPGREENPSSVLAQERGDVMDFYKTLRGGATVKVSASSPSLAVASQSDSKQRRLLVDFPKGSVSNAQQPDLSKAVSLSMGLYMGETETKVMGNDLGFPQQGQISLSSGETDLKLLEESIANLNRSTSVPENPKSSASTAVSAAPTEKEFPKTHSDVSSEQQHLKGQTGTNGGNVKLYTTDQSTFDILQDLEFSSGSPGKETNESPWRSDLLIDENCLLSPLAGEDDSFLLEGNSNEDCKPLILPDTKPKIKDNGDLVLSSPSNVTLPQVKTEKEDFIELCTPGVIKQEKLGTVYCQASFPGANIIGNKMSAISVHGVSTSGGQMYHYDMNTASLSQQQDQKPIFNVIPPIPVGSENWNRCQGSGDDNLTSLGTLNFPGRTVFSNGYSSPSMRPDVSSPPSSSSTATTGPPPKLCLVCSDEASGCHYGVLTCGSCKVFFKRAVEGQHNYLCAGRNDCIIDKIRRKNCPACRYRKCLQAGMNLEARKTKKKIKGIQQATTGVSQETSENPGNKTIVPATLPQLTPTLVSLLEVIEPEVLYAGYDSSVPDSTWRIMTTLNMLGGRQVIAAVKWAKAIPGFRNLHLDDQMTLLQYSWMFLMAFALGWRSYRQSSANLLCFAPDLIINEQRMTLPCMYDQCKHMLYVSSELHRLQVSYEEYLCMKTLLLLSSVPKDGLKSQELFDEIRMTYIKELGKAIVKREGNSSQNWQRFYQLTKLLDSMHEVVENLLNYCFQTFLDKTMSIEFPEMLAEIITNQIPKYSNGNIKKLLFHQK

[7] = target: Glucocorticoid receptor (Homo sapiens) (UniProt P04150); test: GR-EFC Redistribution (AID 451; calls by dose curve; also: potency is read from the fitted curve at half-maximal effect); details: CHO-K1 GR-EFC translocation, beta-gal luminescence, 2 h
Summary of the method: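 CHO-K1 cells expressing nuclear EA and GR-ED fragments of b-gal; compounds titrated up to 46 uM final, 2 h at 37 C. GR nuclear translocation read as complemented b-gal luminescence after 1 h RT detection.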

[8] = target: Mitogen-activated protein kinase 10 (Mus musculus) (UniProt Q61831); test: JNK3 AlphaScreen Assay (AID 530); details: JNK3 lysate, c-Jun phosphorylation; series mostly up to 25.6 µM;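 also: kinase came from lysate of stimulated human HepG2 cells; signal reports phosphorylation of biotinylated GST-cJun 1-79 at Ser73 with 10 µM ATP; % is scaled to controls: 0 for no effect and ±100 for the full control effect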
Summary of the method: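 Pre-activated (IL-1β/TNFα) JNK3 in HepG2 lysates phosphorylates biotin-GST-cJun(1-79), 10 uM ATP; anti-phospho-cJun(Ser73) AlphaScreen read at room temperature, pH 7.6 Tris buffer. Compounds pre-incubated 15 min as titrations.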

[9] = Cell Viability - BJ (AID 421; calls by dose curve;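 also: potency is read from the fitted curve at half-maximal effect; cells exposed to compound for 40 hours at 37 °C before readout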); details: BJ fibroblast viability, qHTS
Summary of the method: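 Normal human BJ foreskin fibroblasts, 1500/well in complete medium, treated 40 hr at 37 °C. Cellular ATP by CellTiter-Glo luminescence; normalized to DMSO and 100 uM tamoxifen, AC50 from Hill fit.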

[10] = Cell Viability - HepG2 (AID 433; calls by dose curve;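 also: potency is read from the fitted curve at half-maximal effect; potency for ATP loss meaning cytotoxicity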); details: qHTS
Summary of the method: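 Cytotoxicity read as ATP loss (CellTiter-Glo luminescence) after 40 hr compound exposure of HepG2, 1500 cells/well, 37 °C. AC50 by Hill equation; 0% set by DMSO, 100% inhibition by 100 uM tamoxifen.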

[11] = Cell Viability - N2a (AID 540; active = well fitted curve in the direction sought with a large enough effect; an effect the other way counts as inactive or inconclusive; also: nearly all actives have a fitted effect of over 45% in size; also: potency is read from the fitted curve at half-maximal effect;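 as to activity change, negative = cytotoxicity: plate controls were DMSO alone for no effect and tamoxifen control for full effect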); details: N2a mouse neuroblastoma cell viability; series mostly up to 92.2 µM
Summary of the method: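 Mouse neuroblastoma N2a cells, 1500/well, exposed to compounds 40 h at 37 °C in complete medium. Viability measured as cellular ATP by CellTiter-Glo luminescence; AC50 from Hill fits of concentration-response.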

[12] = Cell Viability - NIH 3T3 (AID 541; active = well fitted curve in the direction sought with a large enough effect; an effect the other way counts as inactive or inconclusive;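 also: plate controls were DMSO alone for no effect and tamoxifen positive control for full effect; nearly all actives have a fitted effect of over 25% in size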); details: NIH 3T3 cell viability, qHTS; activity change, negative = cytotoxicity: at 92.2 µM (top of the series)
Summary of the method: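 Mouse NIH 3T3 fibroblasts, 1000 cells/well, rested 5 hr at 37 °C, then exposed to compound for 40 hr at 37 °C in complete medium. Viability read as intracellular ATP by CellTiter-Glo luminescence; AC50 from Hill-equation fits of concentration-response data.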

[13] = Cell Viability - H-4-II-E (AID 543; active = well fitted curve in the direction sought with a large enough effect; an effect the other way counts as inactive or inconclusive; also: nearly all actives have a fitted effect of over 35% in size; also: potency is read from the fitted curve at half-maximal effect); details: H-4-II-E rat hepatoma viability; series mostly up to 92.2 µM
Summary of the method: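 Rat hepatoma H-4-II-E cells, 1500 per well, treated 40 h at 37 °C in complete medium. Cellular ATP read by CellTiter-Glo luminescence; AC50 from Hill fits of concentration-response.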

[14] = Cell Viability - SH-SY5Y (AID 544; active = well fitted curve in the direction sought with a large enough effect; an effect the other way counts as inactive or inconclusive; also: nearly all actives have a fitted effect of over 55% in size; also: potency is read from the fitted curve at half-maximal effect;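 as to viability change, negative = cytotoxic: 0% = DMSO alone and -100% = 100 µM tamoxifen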); details: SH-SY5Y neuroblastoma cell viability; viability change, negative = cytotoxic: at 92.2 µM (top of the series)
Summary of the method: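 SH-SY5Y human neuroblastoma cells (1500/well) incubated 5 h, then compound-treated 40 h at 37 °C in complete medium. Viability read as intracellular ATP by CellTiter-Glo luminescence after 20 min; AC50 from Hill-equation fits of qHTS concentration-response.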

[15] = Cell Viability - Mesenchymal (AID 546; active = well fitted curve in the direction sought with a large enough effect; an effect the other way counts as inactive or inconclusive;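 also: cells exposed to compound for 40 hours before reading; 0% = DMSO only and -100% = 100 µM tamoxifen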); details: mesenchymal cells viability, qHTS; series mostly up to 91.7 µM
Summary of the method: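 Human kidney mesenchymal cells from normal renal glomeruli, 1000 cells/well, rested 5 hr at 37 °C, then treated 40 hr at 37 °C in complete medium. Cellular ATP read by CellTiter-Glo luminescence; AC50 from Hill-equation fits.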

[16] = Cell Viability - Hek293 (AID 427;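 active = compounds whose dose-response curve shows a full or clear partial loss of cell viability, called from curve shape rather than a numeric limit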;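 also: potency is read from the fitted curve at half-maximal effect; cells exposed to compound for 40 hours at 37 °C before reading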); details: qHTS
Summary of the method: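 HEK293 cells in complete medium were exposed to compound for 40 hr at 37 °C, then cellular ATP was read by CellTiter-Glo luminescence. Data were normalized to DMSO (basal) and 100 uM tamoxifen (100% inhibition), and AC50 came from Hill fits.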

[17] = Cell Viability - Jurkat (AID 426;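 active = dose-dependent loss of cell ATP signal giving a full or clear fitted curve, ranked by lower potency value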; also: potency is read from the fitted curve at half-maximal effect); details: qHTS
Summary of the method: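 Jurkat (Clone E6-1) cells, 5000/well in complete medium, exposed to compounds for 40 hr at 37C; intracellular ATP measured by CellTiter-Glo luminescence after 20 min at room temperature. AC50 from Hill fits.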

[18] = Cell Viability - MRC5 (AID 434; calls by dose curve;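 also: potency is read from the fitted curve at half-maximal effect; potency reflects cytotoxicity seen as loss of intracellular ATP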); details: MRC5 lung fibroblast viability, qHTS
Summary of the method: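 MRC5 normal human lung fibroblasts, 1500 cells/well, exposed to compound for 40 hr at 37 C. Cellular ATP was read by CellTiter-Glo luminescence; data normalized to DMSO and 100 uM tamoxifen, with AC50 from Hill fits.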

[19] = Cell Viability - HUV-EC-C (AID 542; active = well fitted curve in the direction sought with a large enough effect; an effect the other way counts as inactive or inconclusive; also: % is scaled to controls: 0 for no effect and ±100 for the full control effect; nearly all actives have a fitted effect of over 35% in size); details: HUV-EC-C endothelial cell viability, qHTS; series mostly up to 92.2 µM
Summary of the method: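 HUV-EC-C human vascular endothelial cells, 1000/well, exposed to compound for 40 hr at 37 °C in complete medium. Intracellular ATP was read by CellTiter-Glo luminescence. AC50 came from Hill-equation fits of concentration-response data.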

[20] = Cell Viability - Renal Proximal Tubule (AID 545; active = well fitted curve in the direction sought with a large enough effect; an effect the other way counts as inactive or inconclusive;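 also: 0% = DMSO only and -100% = 100 µM tamoxifen; nearly all actives have a fitted effect of over 40% in size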); details: renal proximal tubule cells viability, primary cells of rat origin; series mostly up to 91.7 µM
Summary of the method: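 Viability taken as intracellular ATP (CellTiter-Glo luminescence) after 40 hr, 37 °C compound treatment of primary proximal tubule cells from rat kidney, 1000 cells/well; Hill-equation fits of qHTS concentration-response data gave AC50.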

[21] = at 17.2 µM (top of the series) unless noted

Nc1ccc(S(=O)(=O)Nc2cnc3ccccc3n2)cc1
inactive: Potency [1] > 11.4 µM | outcome [2] | Potency [3] | activity change, negative = inhibition ([4]; at 7.69 µM (top of the series)) -24.5% | activity change, negative = inhibition ([4]; at 17.2 µM (top of the series)) -5.07% | outcome [5] | Potency [6] > 20.6 µM and > 46 µM | Potency [7] > 20.6 µM and > 9.22 µM | Potency [8]

O=C(CCCN1CC=C(n2c(=O)[nH]c3ccccc32)CC1)c1ccc(F)cc1
inactive: outcome [2] | Potency [3] | activity change, negative = inhibition [4, 21] -14.9% | outcome [5] | Potency [6] > 20.6 µM | Potency [7] > 20.6 µM | Potency [8]

COc1cc(NS(=O)(=O)c2ccc(N)cc2)ncn1
inactive: outcome [2] | activity change, negative = inhibition [4, 21] -5.57% and -24.6% and -2.19% | outcome [5] | Potency [6] > 20.6 µM | Potency [7] > 20.6 µM | Potency [8]

CN1CCC(OC(c2ccccc2)c2ccccc2)CC1
inactive: outcome [2] | outcome [5] | Potency [7] > 20.6 µM | Potency [8]

Cl/C(=C\n1cncn1)c1ccc(Cl)cc1Cl
inactive: Potency [6] > 46 µM | Potency [7] > 46 µM
active: Potency [3] 0.0631 µM

Oc1c(Cl)cc(Cl)c(Cl)c1Cc1c(O)c(Cl)cc(Cl)c1Cl
active: Potency [10] 10.7 µM | Potency [11] 0.794 µM | activity change, negative = cytotoxicity [12] -102% | Potency [13] 31.6 µM | Potency [14] 15.8 µM
inactive: Potency [9] 0.536 µM | Potency [8] | outcome [15]

CC[C@H](c1ccc(O)cc1)[C@@H](CC)c1ccc(O)cc1
inactive: outcome [5] | Potency [6] > 20.6 µM | Potency [7] > 20.6 µM | Potency [8]
active: Potency [3] 12.6 µM

O=C(O)CCC(=O)Nc1ccc(S(=O)(=O)Nc2nccs2)cc1
inactive: outcome [2] | activity change, negative = inhibition [4, 21] 4.24% and -25.1% | outcome [5] | Potency [6] > 20.6 µM | Potency [7] > 20.6 µM | Potency [8]

Oc1ccc(Cl)cc1Cc1cc(Cl)ccc1O
active: Potency [16] 37.4 µM | Potency [10] 40.6 µM | Potency [11] 31.6 µM | activity change, negative = cytotoxicity [12] -84.9% | viability change, negative = cytotoxic [14] -85.8%
inactive: Potency [8]

OC[C@H]1O[C@@H]2O[C@H]3[C@H](O)[C@@H](O)[C@@H](O[C@H]4[C@H](O)[C@@H](O)[C@@H](O[C@H]5[C@H](O)[C@@H](O)[C@@H](O[C@H]6[C@H](O)[C@@H](O)[C@@H](O[C@H]7[C@H](O)[C@@H](O)[C@@H](O[C@H]8[C@H](O)[C@@H](O)[C@@H](O[C@H]1[C@H](O)[C@H]2O)O[C@@H]8CO)O[C@@H]7CO)O[C@@H]6CO)O[C@@H]5CO)O[C@@H]4CO)O[C@@H]3CO
inactive: Potency [9] > 92 µM | Potency [17] > 92 µM | Potency [16] > 92 µM | Potency [10] > 92 µM | Potency [18] > 92 µM | Potency [8] | Potency [11] | activity change, negative = cytotoxicity [12] 5.27% | outcome [19] | Potency [13] | viability change, negative = cytotoxic [14] -6.32% | outcome [20] | outcome [15]

CN(C)CCOC(=O)C(c1ccccc1)C1(O)CCCC1 (stereo not given)
inactive: outcome [2] | outcome [5] | Potency [6] > 20.6 µM
active: activity change, negative = inhibition [4, 21] -76.1%

O=c1[nH]c(=O)n([C@H]2C[C@H](O)[C@@H](CO)O2)cc1F
inactive: outcome [2] | outcome [5] | Potency [6] > 20.6 µM

NCCNc1cccc2ccccc12
inactive: Potency [9] > 92 µM | Potency [10] > 92 µM | Potency [18] > 92 µM | Potency [8] | Potency [11] | activity change, negative = cytotoxicity [12] -24.9% | outcome [19] | outcome [20] | outcome [15]

O=C(c1ccc(F)cc1)C1CCN(CCn2c(=S)[nH]c3ccccc3c2=O)CC1
inactive: Potency [6] > 46 µM | Potency [7] > 46 µM | Potency [8]
active: Potency [3] 15.8 µM

COc1ccccc1N1CCN(CCCCNC(=O)c2ccc(-c3ccc(C(C)=O)cc3)cc2)CC1
active: Potency [3] 25.1 µM
inactive: Potency [6] > 46 µM | Potency [7] > 46 µM

COc1cc(C)nc(-n2nc(C)cc2OC)n1
inactive: outcome [2] | activity change, negative = inhibition [4, 21] -6.98% | outcome [5] | Potency [6] > 20.6 µM | Potency [7] > 20.6 µM | Potency [8]

CCOC(=O)Nc1ccc2c(c1)N(C(=O)CCN1CCOCC1)c1ccccc1S2
inactive: Potency [3] | outcome [5] | Potency [7] > 20.6 µM | Potency [8]

O=C(O)c1ccc(S(=O)(=O)N(Cl)Cl)cc1
inactive: Potency [9] > 92 µM | Potency [16] > 92 µM | Potency [10] > 92 µM | Potency [18] > 92 µM | Potency [8] | Potency [11] | activity change, negative = cytotoxicity [12] -11.9% | outcome [19] | Potency [13] | viability change, negative = cytotoxic [14] -7.18% | outcome [20] | outcome [15]

C/C=C/c1ccc(O)c(OC)c1
inactive: Potency [9] > 92 µM | Potency [17] > 92 µM | Potency [16] > 92 µM | Potency [10] > 92 µM | Potency [18] > 92 µM | Potency [8] | Potency [11] | activity change, negative = cytotoxicity [12] -17% | outcome [19] | Potency [13] | viability change, negative = cytotoxic [14] 1.26% | outcome [20] | outcome [15]

Source: PubChem BioAssay (NCATS)
